# KLK7 zymogen act = proKLK7 zymogen activators, primary screen, biochemical, fluorescence intensity. purified proKLK7, EDANS-DABCYL substrate fluorescence; 100% is mature enzyme control, 0% vehicle. activation, % at 7 µM. actives 0.9% (n = 370,000);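 active = activation above the mean of all tested compounds plus 3 SD, computed per campaign excluding outliers beyond control limits, cut at about 13% in these data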
# HGIII-sPLA2 inh = human group III sPLA2 inhibitors, primary screen, biochemical, QFRET, BODIPY PC-A2 liposome substrate; QFRET BODIPY PC-A2 liposome hydrolysis, fluorescence; inhibition, % at 12.2 µM; actives 0.56% (n = 370,000); AID 743126, 2013;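 active = inhibition above mean plus 3 SD of compounds lying within the high and low control bounds, cut at about 19% in these data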;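 also: 0% = median of test compound wells and 100% = no enzyme DMSO wells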
# ADAM10 inh = human ADAM10 inhibitors, primary screen, biochemical, QFRET, HTS; Disintegrin and metalloproteinase domain-containing protein 10 (Homo sapiens), O14672; recombinant ADAM10, EDANS/DABCYL FRET peptide cleavage, 3 h; inhibition, % at 7 µM; actives 0.62% (n = 370,000);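 active = inhibition above a per-campaign cutoff equal to the mean of compounds falling between control-based bounds plus 3 SD, cut at about 20% in these data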;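 also: 0% = DMSO wells while the 100% control is not disclosed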
# Target sequence (O14672 214-748 limits assumed): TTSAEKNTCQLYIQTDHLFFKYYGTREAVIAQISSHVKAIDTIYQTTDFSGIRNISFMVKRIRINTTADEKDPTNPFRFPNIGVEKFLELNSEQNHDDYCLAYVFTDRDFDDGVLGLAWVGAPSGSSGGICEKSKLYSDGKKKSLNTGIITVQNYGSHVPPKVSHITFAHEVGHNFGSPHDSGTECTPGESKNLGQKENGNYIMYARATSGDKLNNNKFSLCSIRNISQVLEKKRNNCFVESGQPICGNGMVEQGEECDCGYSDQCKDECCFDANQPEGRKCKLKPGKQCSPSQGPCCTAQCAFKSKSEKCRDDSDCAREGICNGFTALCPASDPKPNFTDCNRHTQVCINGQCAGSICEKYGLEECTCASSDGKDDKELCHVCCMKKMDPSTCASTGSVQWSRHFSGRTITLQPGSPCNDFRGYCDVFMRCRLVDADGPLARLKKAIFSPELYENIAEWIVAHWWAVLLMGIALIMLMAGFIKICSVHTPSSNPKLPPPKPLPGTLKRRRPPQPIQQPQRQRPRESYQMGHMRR
# PLC-gamma1 inh = PLC-gamma1 enzyme inhibitors, primary screen, biochemical, fluorescence, purified enzyme; 1-phosphatidylinositol 4,5-bisphosphate phosphodiesterase gamma-1 (Homo sapiens), P19174; fluorogenic substrate; inhibition, % at 12.2 µM; actives 0.84% (n = 370,000); AID 720700, 2013; in the data active = inhibition above about 9.5%
# PLCb3 inh = human PLC-beta3 inhibitors, primary screen, biochemical, fluorescence. inhibition, % at 12.2 µM. actives 0.18% (n = 370,000). AID 720704, 2013. 1-phosphatidylinositol 4,5-bisphosphate phosphodiesterase beta-3 (Homo sapiens), Q01970. Purified PLC-beta3, fluorogenic substrate; in the data active = inhibition above about 11%;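 also: 0% = median of compound wells on plate and 100% = full blocker control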
# ADAM17 inh = ADAM17 inhibitors, primary screen, biochemical, QFRET; Disintegrin and metalloproteinase domain-containing protein 17 (Homo sapiens), P78536; recombinant ADAM17, EDANS/DABCYL FRET peptide cleavage; inhibition, % at 6.95 µM; actives 0.83% (n = 370,000); AID 720648, 2013;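 active = inhibition above the mean of compounds lying between control limits plus 3 SD, set per campaign, cut at about 8.5% in these data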;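 also: 0% = DMSO-only wells as the low control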
# The depositor's hits bear a star; i = inactive; . = no result given. Compounds with a hit are over-represented: about 3.4% of the library has one in this group of screens.
SMILES,KLK7 zymogen act,HGIII-sPLA2 inh,ADAM10 inh,PLC-gamma1 inh,PLCb3 inh,ADAM17 inh
Cc1ccc2c(c1)C(c1ccccc1)N(C(=O)c1ccccc1[N+](=O)[O-])CC(=O)N2 (stereo not given),0,-2,3,3,-1,1
CC(=O)c1ccc(N2CCN(C(=O)CCCn3c(=S)[nH]c4cc5c(cc4c3=O)OCO5)CC2)cc1,0,4,25*,6,2,1
CCC(C)CNC(=O)CSc1nnc(-c2cccnc2)n1C1CCCCC1 (stereo not given),0,2,-4,-3,2,-1
CCOC(=O)[C@]12CCCCC/C=C\1N(CCc1ccc(Cl)cc1)C(=O)[C@H]2CC(=O)N1CCOCC1,0,-2,-1,-1,0,3
Nc1nc(NCc2ccco2)nc(Nc2ccccc2)c1[N+](=O)[O-],0,-8,11,6,0,1
O=C(Nc1nc(-c2cccs2)cs1)c1cccc(S(=O)(=O)N2CCCCC2)c1,-3,-13,38*,-75,-111,16*
Cc1[nH]n(-c2ccccc2)c(=O)c1N=Nc1c(O)cc(S(=O)(=O)N(C)C)c2ccccc12,1,31*,2,-6,-7,-4
C=CC[C@@H](CC(=O)N(CCO)Cc1ccccc1)C(=O)NC[C@@H](OC(=O)[C@@H](CC=C)Cc1ccc(F)cc1)c1ccccc1,0,-29,20,10*,3,10.0*
O=C(Cc1ccccc1)NCC(=O)OCc1ccc([N+](=O)[O-])cc1,0,0,5,1,4,5
CCN(CC)S(=O)(=O)c1ccc(N2CCOCC2)c(NC(=O)c2ccc(OC)c([N+](=O)[O-])c2)c1,0,1,-2,-2,4,-4
CC1CCCN(Cc2c(O)ccc3c4c(c(=O)oc23)CCCC4)C1 (stereo not given),101*,3,i,i,i,i
CCOC(=O)CC1C(=O)NCCN1C(=O)c1ccc(F)cc1F (stereo not given),0,-1,-2,-1,1,-2
COc1ccc(OC)c(S(=O)(=O)N2CCC(C(=O)N3CCN(C4CCCCC4)CC3)CC2)c1,0,-9,-5,-1,0,-2
CCOC(=O)c1sc(=S)[nH]c1C,0,23*,-8,1,-6,-4
C=CCN(CC#Cc1ccc(OC)cc1)CC=C,-1,4,-4,-1,1,-1
Cn1c(N/N=C/c2cccs2)cc(=O)n(C)c1=O,2,-2,-91,-10,-14,-31
Cc1nc2c(=O)[nH]c(=S)n(C)c2nc1C,1,21*,1,6,4,-1
CC(=O)C(C(C)=O)c1c(Cl)c(O)c(O)c2c(C(=O)c3ccccc3)coc12,-1,9,32*,7,-6,15*
O=C(N/N=C/c1ccc(OC(F)F)cc1)c1ccc(Br)cc1,0,11,-2,-9,-10,-6
O=C(O)c1cc(N2N=C(C(F)(F)F)/C(=C/C=C/c3ccco3)C2=O)ccc1Cl,0,-9,4,63*,1,5
C[C@H]1[C@@H](C(=O)N2CCCC2)CC(=O)/C(=N/OCc2ccccc2)C[C@@H]1c1ccccc1,0,-12,2,2,-1,-1
C=CC[C@@H](CC(=O)N(CCO)Cc1ccccc1)C(=O)N[C@H](COC(=O)[C@@H](CC=C)Cc1ccc(F)cc1)Cc1ccccc1,0,-29,33*,9,3,14*
Cc1csc(N=Nc2ccc(N(C)C)cc2)[n+]1[O-],0,16,-2,11*,10,-2
C[C@@H]1CN([C@@H](C)CO)C(=O)Cc2cc(NC(=O)Nc3ccc(F)cc3)ccc2O[C@@H]1CN(C)Cc1ccc(Cl)c(Cl)c1,0,-24,34*,2,3,13*
O=c1ccc2cc3c([nH]c4ccc(Br)cc43)oc-2c1O,5,43*,17,10*,-10,4
SMILES,KLK7 zymogen act,HGIII-sPLA2 inh,ADAM10 inh,PLC-gamma1 inh,PLCb3 inh,ADAM17 inh
COc1cc(C(=O)N/N=C/c2ccc(OC(=O)c3cccc(C)c3)cc2)ccc1O,0,-11,15,16*,3,0
O=C(Nc1nc(-c2ccccc2)cs1)C1CCCN(S(=O)(=O)c2ccccc2)C1 (stereo not given),0,-25,17,0,3,9.4*
O=C(CCn1nc(-c2ccccc2)ccc1=O)N1CCN(c2ccccc2)CC1,0,-1,-4,-1,1,-4
O=C(Cn1cc[n+](Cc2ccccc2)c1)c1ccc([N+](=O)[O-])cc1,0,-7,8,11*,5,0
c1ccc(SCCN2CCN(c3ccccc3)CC2)cc1,0,1,18,10*,-4,0
CCOc1cc(N2CCOCC2)c(OCC)cc1NC(=O)CN1C(=O)NC2(CCCCCCC2)C1=O,0,1,5,1,2,-3
O=C(CNc1cccc([N+](=O)[O-])c1)N1CCN(S(=O)(=O)c2ccc(Cl)cc2)CC1,1,6,3,1,12*,4
CCc1ccc(C=NN2CCN(Cc3ccc(C)cc3C)CC2)cc1,1,2,5,-3,2,0
CCOC(=O)c1nn(-c2ccc3c(c2)OCO3)cc1O,32*,4,-245,-303,-384,-60
COc1ccc(CCNC(=O)Cn2nnc(-c3ccccc3F)n2)cc1OC,0,4,2,9.9*,6,4
CCOC(=O)[C@]12CCCC=C1N(CCCOC)C(=O)[C@@H]2CC(=O)N1CCCCC1,0,1,-6,-1,2,-9
C=CC[C@H](CC(=O)N(CCO)Cc1ccccc1)C(=O)NC[C@H](OC(=O)[C@@H](CC=C)Cc1ccc(F)cc1)c1ccccc1,1,-1,0,4,0,-3
O=C(NC1CCCCC1)Oc1cc2oc(=O)sc2cc1Br,1,0,26*,7,-5,4
CCCc1ccc(C2C3=C(CC(C)(C)CC3=O)NC3=C2C(=O)c2ccccc23)cc1 (stereo not given),0,1,12,10*,6,8
COCCCNC(=O)CN1C(=O)C2CCCCN2C(=O)c2ccccc21 (stereo not given),1,15,-11,-1,-4,-3
O=C(OCC(=O)c1c[nH]c2ccccc12)c1ccc(F)c(S(=O)(=O)N2CCOCC2)c1,0,-10,7,0,0,2

# Screens from PubChem.
